Screening results (PubChem BioAssay)
Compounds with a hit are over-represented: about 19% of the library has one in this group of screens.
IL1B secr inh = qHTS for Inhibitors of Inflammasome Signaling: IL-1-beta AlphaLISA Primary Screen | AID 743279, 2014 | THP-1 LPS/ATP IL-1B secretion, AlphaLISA, 16 h; active compounds read low | hit rate 4.7% among 360,000 | activity change, % at 57.5 µM; in the data active = activity change below about -50%; inconclusive = mostly about -30% to -49%
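Secreted IL-1B measured by AlphaLISA bead assay after 16 h compound exposure of THP-1 cells; compounds (final up to 57.5 uM) added 1 h before LPS (250 ng/mL) and ATP (1.25 mM) stimulation; lower signal means less secretion.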
TDP1 cell CPT = qHTS for Inhibitors of human tyrosyl-DNA phosphodiesterase 1 (TDP1): qHTS in cells in presence of CPT; chicken DT40 Tdp1-/-;hTDP1 cells + 20 nM CPT, ATP luminescence, 48 h; Potency, µM (top dose mostly 46.2 µM), actives largely listed as inhibitors; hit rate 12% among 420,000; AID 686979, 2013; note: nearly all actives have a fitted effect of over 55% in size
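Chicken DT40 Tdp1-/- cells stably complemented with human TDP1 were seeded at 400 cells/well in medium containing 20 nM camptothecin, exposed to pin-transferred compounds, and grown at 37 °C for at least 48 hr. Viability was read as ATP luminescence.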
SW480 rerep = A quantitative high throughput screen for small molecules that induce DNA re-replication in SW480 colon adenocarcinoma cells; SW480 DNA re-replication, Hoechst DNA content imaging, 48 h; Potency, µM (doses to about 46.1 µM), actives largely listed as activators; hit rate 1.8% among 340,000; AID 624297, 2012; note: nearly all actives have a fitted effect of over 55% in size
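SW480 cells exposed to compounds for 48 hr at 37 C, 5% CO2, then Hoechst-stained 40 min. Nuclear DNA content imaged by fluorescence scanning (405 nm excitation, 500-530 nm emission); re-replication scored as increased high-intensity nuclei.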
BCR signal inh = qHTS Assay to Find Inhibitors of Chronic Active B-Cell Receptor Signaling; ABC-DLBCL IkBa-CBG/CBR reporter, luminescence ratio, 4 h; Potency, µM (top dose mostly 46.1 µM), actives largely listed as inhibitors; hit rate 0.05% among 340,000; active = well fitted inhibition curve with a large enough effect in the signal ratio, with a control signal flat, not every such curve was filed as active; inconclusive = small, poorly fitted or top-dose-only effect, or effect the other way, or a change in a side signal; the % refers to the signal ratio
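Concentration-response series (up to 46 uM) were applied to TMD8 dual-reporter cells for 4 h at 37C with doxycycline. Green/red ratio, after filter-overlap correction, defined %Activity; red signal alone was normalised to basal cells and zero luminescence.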
DT40 TDP1 no CPT = qHTS for Inhibitors of human tyrosyl-DNA phosphodiesterase 1 (TDP1): qHTS in cells in absence of CPT; DT40 Tdp1-/- hTDP1 cells, no CPT, ATP luminescence, 48 h; Potency, µM (series often up to 46.2 µM), usual class: inhibitors; hit rate 15% among 420,000; AID 686978, 2013; note: nearly all actives have a fitted effect of over 55% in size
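Growth kinetics read by CellTiter-Glo luminescence after ≥48 hr at 37 °C. Cells: DT40 Tdp1-/- stably carrying human TDP1, 400 per well, compound exposure in the absence of CPT (DMSO vehicle).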
MCF10A rerep = A quantitative high throughput screen for small molecules that induce DNA re-replication in MCF 10a normal breast cells; AID 624296, 2012; hit rate 2.9% among 350,000; Potency, µM (doses to about 46.1 µM), hits mostly activators; MCF 10A DNA re-replication, Hoechst nuclear intensity, 48 h; note: nearly all actives have a fitted effect of over 50% in size
A number is an active result; . = inactive; ? = inconclusive; / = not tested or not shown; [ ] = dose if it differs, or a comment. Unless noted, calls come from the whole dose curve; as a rule, active = well fitted curve in the direction sought with a large enough effect; inconclusive = small, poorly fitted or top-dose-only effect, or another doubt; inactive = no such curve, though single readings can be large; an effect the other way counts as inactive or inconclusive.

SMILES | IL1B secr inh | TDP1 cell CPT | SW480 rerep | BCR signal inh | DT40 TDP1 no CPT | MCF10A rerep
CCN(CC)C(=O)CSc1nc2cc3c(cc2c(=O)n1Cc1ccc(C(=O)NCCc2ccc(OC)c(OC)c2)cc1)OCO3 | / | 13µM | / | . | 21µM | /
CC(O)(CC(=O)CC(=O)c1ccccc1)c1ccccc1 (centres undefined) | . | ? | . | / | ? | ?
COc1ccc(/C(C)=N/Nc2nc3ccccc3nc2C)cc1 | . | ? | 18µM | . | 23µM | 15µM
Cc1ccc(C(=O)N2CCN=C2SCc2ccc([N+](=O)[O-])cc2)cc1 | ? | ? | . | ? | 15µM | .
O=C(NCCc1ccc(Cl)cc1)C1CCN(c2ncccn2)CC1 | . | . | . | . | . | .
Cc1ccc(OCCC(=O)Nc2ccc(F)c(Cl)c2)cc1 | . | . | . | . | . | .
Cc1csc2nc(COC(=O)c3ccccc3NC(=O)c3cccc(Br)c3)cc(=O)n12 | / | 18µM | / | / | 8.2µM | /
CCOc1ccc(CCNC(=O)CCc2nnc3ccc(N4CCCCC4)nn23)cc1OCC | . | ? | . | . | 12µM | .
COc1ccc(C(=O)NCCc2ccccc2F)cc1OC1CCN(C(C)=O)CC1 | . | . | . | . | . | .
Cc1ccc(CNC(=O)CCc2nc3cccnc3n2Cc2ccccc2)cc1 | / | 15µM | / | / | ? | /
Fc1ccc2[nH]c3c(N4CCN(C5CCCCC5)CC4)ncnc3c2c1 | / | / | / | . | / | /
O=[N+]([O-])c1ncn(Cc2c(Cl)cccc2Cl)n1 | . | 18.4µM | ? | . | ? | .
COc1ccc(C[C@H]2CN3C(=NC[C@@H]3Cc3ccccc3)N2C[C@H](C)NC(=O)CCC2CCCCC2)cc1 | / | / | / | . | / | /
Cc1noc(C)c1C(=O)OCC(=O)NCc1ccccc1 | . | . | . | . | . | .
Cc1ccc(NC(=O)c2ccc(OC(F)(F)F)cc2)cc1S(=O)(=O)N(C)C | . | ? | . | . | 26µM | .
CCCCn1c(SCC#N)nc2ccccc2c1=O | / | . | / | / | ? | /
O=C(c1ccc(Cl)c(S(=O)(=O)N2CCOCC2)c1)N1CCc2ccccc2C1 | -64 | ? | . | . | ? | .
O=C(N/N=C/c1ccc(OC(F)F)cc1OC(F)F)NC1CCCCC1 | -81 | ? | . | . | ? | ?
O=C1NC(=S)NC1=Cc1ccc(O)cc1 | . | . | . | / | . | .
COc1ccc(N(CC(=O)Nc2ccccc2C(=O)NCC(C)C)S(C)(=O)=O)cc1 | . | . | 18µM | . | . | .
O=C(COc1ccccc1Cl)N(Cc1ccco1)C1CCS(=O)(=O)C1 (centres undefined) | . | . | . | . | . | .
Nc1cc[n+](CC(=O)c2ccccc2)cc1 | . | ? | . | . | ? | .
COc1ccc(CN(Cc2ccco2)C(=O)COc2ccccc2OC)cc1 | / | ? | / | / | 18.4µM | /
CC(NC(=O)NC1CCCCC1)C(c1cccs1)N1CCN(c2ccccc2)CC1 (centres undefined) | ? | ? | . | . | 21µM | .
CNC(=O)c1ccccc1NC(=O)C1CC(=O)N(C(C)C)C1 (centres undefined) | . | . | . | . | . | .
SMILES | IL1B secr inh | TDP1 cell CPT | SW480 rerep | BCR signal inh | DT40 TDP1 no CPT | MCF10A rerep
Cc1nc(C(F)(F)F)c(C(=O)N/N=C(\N)c2ccccn2)s1 | . | 13µM | 7.3µM | ? | 4.1µM | ?
O=C(NCc1ccccc1Cl)c1ccc(CSCc2cccc(F)c2)o1 | / | 26µM | / | . | ? | /
CCOC(=O)/C(C#N)=N/Nc1ccccc1C#N | . | 8.2µM | . | ? | 20.6µM | .
O=C(NC1CCCCC1)N(CCN1CCOCC1)Cc1cc2cc3c(cc2[nH]c1=O)OCCO3 | . | 13µM | . | . | ? | .
COc1ccc(NC(=O)c2ccc(-n3nc(C)cc3C)cc2)cc1OC | -51 | ? | . | ? | ? | .
COc1ccc(NC(=O)COC(=O)CN2C(=O)c3ccccc3C2=O)cc1 | . | . | . | . | . | .
O=c1c2ccccc2oc2ccc(-c3ccoc3)cc12 | / | . | / | / | ? | /
Cc1ccc(N(Cc2cc3cc(C)ccc3[nH]c2=O)S(=O)(=O)c2ccccc2)cc1 | . | 23µM | 18µM | . | 15µM | ?
CC(C)C(OC(=O)c1nsc(Cl)c1Cl)C(=O)NCC1CCCO1 (centres undefined) | . | . | . | . | . | .
COc1ccc(C)cc1NC(=O)c1cc(S(=O)(=O)NCCC2=CCCCC2)ccc1F | / | 21µM | / | . | ? | /
Cc1ccc(Nc2nc(=O)c3cccnc3s2)cc1 | . | . | 9.2µM | . | . | 16µM
Clc1ccc(-c2csc3ncnc(Sc4nnnn4-c4ccccc4)c23)cc1 | / | 3.55µM | / | / | 2µM | /
CCC(=O)Nc1c(C#N)c2nc3ccccc3nc2n1-c1ccc(C)cc1 | . | . | ? | / | . | 23µM
CCOC(=O)c1c(C)[nH]c(C=C2C(=O)CCCC2=O)c1O | . | ? | . | . | . | .
C/C(N=Nc1nc2ccccc2s1)=N\Nc1ccccc1O | . | 9.2µM | ? | ? | 2.6µM | ?
CN(C(=O)c1cccc(NC(=O)Cc2ccc(NC(=O)C3CCCN(C(=O)C4CCCCC4)C3)cc2)c1)C1CCCC1 (centres undefined) | . | ? | ? | / | ? | .
Cc1ccc(-c2nn(-c3ccccc3)cc2/C=C/C(=O)OCC(=O)NC2CC2)o1 | . | 21µM | . | . | ? | ?
CC(=O)O[C@@]12CO[C@@H]1C[C@H](O)[C@@]1(C)C(=O)[C@H](O)C3=C(C)[C@@H](OC(=O)C(O)[C@@H](NC(=O)OC(C)(C)C)c4ccccc4)C[C@@](O)([C@@H](OC(=O)c4ccccc4)[C@H]21)C3(C)C (some centres undefined) | / | / | 0.0075µM | / | / | ?
NC(=O)c1ccc(N2CCN(S(=O)(=O)c3cccs3)CC2)c([N+](=O)[O-])c1 | . | 8.2µM | . | . | 3.66µM | .
